# Results from the supplement of paper PMC3334620.
# In all, about 33,000 sequences were measured (“E-score (-0.5 to 0.5)”: median about -0.021, highest 2% from about 0.32 on). What follows is part of a selection rich in the highest values, with near analogues and random picks from the rest.
# Biological target: T1, Zap1 (UniProt P47043)
# T1 sequence: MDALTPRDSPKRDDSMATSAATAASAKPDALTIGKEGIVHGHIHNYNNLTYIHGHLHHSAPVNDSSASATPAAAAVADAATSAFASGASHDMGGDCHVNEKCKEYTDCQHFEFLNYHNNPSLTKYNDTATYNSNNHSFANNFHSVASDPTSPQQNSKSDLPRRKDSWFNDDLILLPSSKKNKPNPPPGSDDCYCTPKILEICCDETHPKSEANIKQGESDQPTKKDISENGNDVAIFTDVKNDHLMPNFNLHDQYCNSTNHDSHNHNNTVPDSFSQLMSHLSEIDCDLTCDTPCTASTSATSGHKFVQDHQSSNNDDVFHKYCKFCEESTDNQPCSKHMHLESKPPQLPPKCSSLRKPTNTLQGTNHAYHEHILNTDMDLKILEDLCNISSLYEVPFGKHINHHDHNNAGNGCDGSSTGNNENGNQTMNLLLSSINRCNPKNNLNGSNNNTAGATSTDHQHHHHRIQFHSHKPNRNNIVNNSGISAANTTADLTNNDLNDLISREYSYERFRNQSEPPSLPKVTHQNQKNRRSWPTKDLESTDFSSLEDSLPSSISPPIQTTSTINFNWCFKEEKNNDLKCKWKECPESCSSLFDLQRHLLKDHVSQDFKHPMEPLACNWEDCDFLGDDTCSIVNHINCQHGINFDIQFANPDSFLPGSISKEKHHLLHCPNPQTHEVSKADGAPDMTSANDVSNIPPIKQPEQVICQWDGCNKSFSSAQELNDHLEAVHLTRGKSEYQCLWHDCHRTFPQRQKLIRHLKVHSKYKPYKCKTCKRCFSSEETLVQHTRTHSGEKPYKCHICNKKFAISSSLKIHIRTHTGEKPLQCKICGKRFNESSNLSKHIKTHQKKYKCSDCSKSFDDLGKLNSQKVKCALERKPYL
# Assay: PBM E-score (8-mer binding enrichment) (E-score (-0.5 to 0.5)); higher = stronger / more preferred TF binding
# Details: protein concentration: 200 nM; construct: GST-full length
# Method in brief: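 Using PURExpress in vitro transcription/translation, GST-tagged yeast transcription factors were made in full-length or DNA-binding-domain form. These were applied at about 100-200 nM to double-stranded universal all-10-mer Agilent arrays, and bound protein was detected with fluorescent anti-GST. Scans were normalised with masliner before the Universal PBM Analysis Suite assigned E-scores to ungapped eight-base words pooled with their reverse complements.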
row,Sequence,PBM E-score
1,ATGGATTG,-0.0434
2,ACCCTTTA,0.415
3,GCAGGTTA,0.335
4,AGTTTGCA,-0.0409
5,GCAATAGC,-0.122
6,ACTTGCAC,-0.141
7,GCTGTTAC,-0.104
8,AACTACCC,0.391
9,TGGTACCA,0.357
10,TAGCCAGA,-0.00683
11,AACCGGTG,-0.0964
12,CATAACTA,0.18
13,GTAATCAA,0.146
14,ACAGGGTC,0.315
15,AGCAGGGG,-0.0612
16,CACCTCTA,0.22
17,ATCCTTCC,-0.306
18,ACAAACCG,0.027
19,AAGACCCC,0.323
20,ACCACTAC,0.182
21,CCATACCC,0.29
22,TCTTCGAA,0.00843
23,AGGGGTAG,0.312
24,CTACCGCA,0.00616
25,AAACCACA,0.184

row,Sequence,PBM E-score
1,ACTGGTTC,0.0663
2,ACCCTTTG,0.345
3,CGAGGTGA,0.239
4,AAGGTTGG,0.281
5,CACCACAA,0.147
6,GCGTAAGC,-0.239
7,AGGTTAAT,0.315
8,ACCCTGGC,0.183
9,GAGTAACC,0.399
10,ATGGTAGA,-0.00844
11,TCCAAGAA,-0.0864
12,CCGCCCGG,0.0274
13,GTGAGCGA,0.1
14,ACTATGAT,-0.00467
15,AGGTACGA,-0.0106
16,AACCTAAT,0.204
17,ACGGGTTC,0.0245
18,ACAACCCT,0.443
19,AACCCAAG,0.346
20,ACTGCTAG,-0.269
21,AGAGTAAC,0.108
22,AAAGGGGC,-0.00977
23,CAAATTCC,-0.00509
24,AGGAAACC,0.272
25,GCCACTAC,-0.0479

row,Sequence,PBM E-score
1,AAAATAAC,0.21
2,CCTCAGAA,-0.0154
3,CGGGGCTA,-0.15
4,CTATAATC,-0.017
5,AGCCTAAT,-0.212
6,AAATATAT,0.224
7,CCCCGGTA,0.153
8,ATGGCCAT,0.332
9,GAATGACA,-0.0394
10,ATGGGGCG,-0.129
11,GATCAACC,-0.0383
12,CAGTAACC,0.44
13,AACCTCTG,0.306
14,GGTTATCA,0.445
15,ATGGTATC,0.183
16,AGAAACTA,-0.0549
17,CCTCTGAC,0.139
18,CCGATCGG,0.13
19,AAATGGGT,0.265
20,CTGACCCA,-0.11
21,GGTCAAGA,0.242
22,TACTGGGA,0.0284
23,AACCTGAT,0.177
24,TCACCAGA,0.015
25,CGTAGTTA,0.177

row,Sequence,PBM E-score
1,ATGGGTAA,0.242
2,AGTTATAA,0.193
3,AACCTACA,0.264
4,GTACCCGA,0.184
5,AGTGCAAC,0.0909
6,AGAACCTA,0.0497
7,GTGATGTA,0.013
8,AAGGTATT,0.199
9,AGAAGCCA,-0.0472
10,AATCCCGA,0.0192
11,TATCCGGA,0.0937
12,CCCCTTGA,0.119
13,ACACTTGG,0.0219
14,ACCCTCCC,0.339
15,ACGGTAAG,0.016
16,AACACCTA,0.0163
17,AACCCACA,0.331
18,AACCCGGA,0.332
19,AAGGTTTC,0.206
20,AAACCGAA,0.114
21,AGAGCGAA,-0.124
22,CATATATA,0.13
23,ACCTGACT,0.143
24,AGTGGTTC,0.129
25,AACCTTAC,0.318

row,Sequence,PBM E-score
1,CCTGTGAG,0.133
2,CGACCTAC,-0.114
3,CAGATTAA,0.118
4,ACGACTCG,-0.134
5,AGGGTAAT,0.38
6,TGTTAAAA,0.0204
7,AAGCGTTA,-0.0244
8,GCGTAACA,-0.135
9,ACAGAGTA,-0.0251
10,CAAAGTGC,-0.0833
11,AGCCTTGC,-0.257
12,CAAAACCC,0.349
13,ATAACTCC,0.128
14,CGAGCGTA,-0.102
15,AGTCATTA,-0.17
16,AAGGTCCT,0.123
17,TTAATGAA,0.187
18,CTTCCCAA,-0.213
19,AACGGCGA,0.0503
20,GAGTTACC,0.3
21,AATAGACG,-0.163
22,CCGTCCTC,-0.191
23,ATGGTTAA,0.357
24,ATGTCGCG,0.0309
25,GGTCCTCA,0.0332

row,Sequence,PBM E-score
1,AAGGTTTA,0.226
2,CGCGATGA,0.181
3,AGGTGGGC,-0.0375
4,AATAACAC,0.107
5,AGTTGCGA,0.16
6,GACCCTAC,0.311
7,CGGGTCCC,-0.116
8,CCCCCAAA,-0.22
9,CACTGGCG,-0.0169
10,AATAGGGT,0.374
11,TACCTATA,0.337
12,CGGGGGTC,-0.0576
13,AACCCTGG,0.392
14,ATCTAGGA,-0.0827
15,GCAACCCC,0.342
16,CTAGGTAA,0.0356
17,CACCCTGA,0.162
18,CTATGAGC,-0.127
19,CCGCGCGG,0.332
20,ACGTAACC,0.411
21,CCCCTAAA,0.0485
22,GCGGGGTA,0.293
23,AAGACCCA,0.142
24,CGCAACTA,0.162
25,AGTAGTTA,0.11

row,Sequence,PBM E-score
1,AGCCTCTA,-0.101
2,ATAACCAG,0.436
3,CCAATAGA,-0.224
4,GCACCTTA,0.112
5,ACCTCTCT,0.0304
6,AACCAGGT,0.201
7,GGTGGTCA,0.341
8,TACAACAA,0.276
9,TGAACACA,0.0543
10,AACCTCGA,0.367
11,CGTGACCC,0.418
12,AGTGACCG,0.115
13,GGTAATAC,0.248
14,AACGGTTG,0.123
15,AGTACTCA,-0.0985
16,CCTTTAAG,0.237
17,AAAGGGGT,0.32
18,CCGCCCCG,0.341
19,ACAAGTCC,-0.0469
20,AGGTAGTA,0.337
21,ACGCGATC,-0.143
22,CAGTGACG,-0.0109
